For some assays here: Results with a measured potency or affinity are listed apart.
Columns and labels:
Parameters in all cases: scale not given: direction of the effect not stated beside the values
[1] = target: Protein translocase subunit SecA (Escherichia coli (strain K12)) (UniProt P10408); assay: Assay to Identify E. coli SecA ATPase Inhibitors; format: functional; conditions: 30 µM
[2] = target: T1, Ubiquitin-activating enzyme e1, putative (Leishmania donovani (strain BPK282A1)) (UniProt E9BSI1); assay: Leishmania donovani Ubiquitin Activating Enzyme (LdE1); format: functional; conditions: 30 µM
T1 sequence (whole entry): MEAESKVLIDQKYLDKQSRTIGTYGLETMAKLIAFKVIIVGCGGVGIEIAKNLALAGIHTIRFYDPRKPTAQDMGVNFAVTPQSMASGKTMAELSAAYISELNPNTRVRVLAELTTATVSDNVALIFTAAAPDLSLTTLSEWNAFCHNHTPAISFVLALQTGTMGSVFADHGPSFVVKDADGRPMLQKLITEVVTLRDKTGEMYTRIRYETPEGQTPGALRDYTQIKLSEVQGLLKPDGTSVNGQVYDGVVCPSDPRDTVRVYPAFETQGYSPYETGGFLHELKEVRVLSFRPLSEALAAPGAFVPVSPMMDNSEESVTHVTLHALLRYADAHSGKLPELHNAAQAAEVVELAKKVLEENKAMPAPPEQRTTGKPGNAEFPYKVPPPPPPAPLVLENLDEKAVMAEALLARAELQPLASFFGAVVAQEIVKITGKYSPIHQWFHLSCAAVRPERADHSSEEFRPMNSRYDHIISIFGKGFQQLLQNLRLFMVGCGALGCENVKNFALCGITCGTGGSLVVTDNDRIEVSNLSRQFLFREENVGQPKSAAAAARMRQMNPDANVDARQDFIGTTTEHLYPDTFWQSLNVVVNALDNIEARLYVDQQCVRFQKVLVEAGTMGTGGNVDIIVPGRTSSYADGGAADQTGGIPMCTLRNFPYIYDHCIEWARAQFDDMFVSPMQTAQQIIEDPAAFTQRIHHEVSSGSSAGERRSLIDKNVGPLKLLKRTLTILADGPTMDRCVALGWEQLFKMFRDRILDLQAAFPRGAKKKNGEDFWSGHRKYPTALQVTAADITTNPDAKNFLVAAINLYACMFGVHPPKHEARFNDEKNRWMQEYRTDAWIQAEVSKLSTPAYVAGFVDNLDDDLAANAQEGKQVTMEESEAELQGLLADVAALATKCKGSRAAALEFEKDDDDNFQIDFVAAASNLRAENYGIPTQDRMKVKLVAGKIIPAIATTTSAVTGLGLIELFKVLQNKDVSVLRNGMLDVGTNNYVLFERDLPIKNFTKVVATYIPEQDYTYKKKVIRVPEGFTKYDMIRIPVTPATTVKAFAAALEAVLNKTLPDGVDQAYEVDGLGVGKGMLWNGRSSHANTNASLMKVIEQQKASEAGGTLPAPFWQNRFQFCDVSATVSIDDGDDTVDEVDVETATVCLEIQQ

[3] = target: Sialic acid-binding Ig-like lectin 9 (Homo sapiens) (UniProt Q9Y336); assay: Hs-Siglec9 ALPHAscreen SOP 20170721; conditions: 10 µM
Trypanosoma cruzi = assay: Trypanosoma cruzi phosphomannomutase and mannose-1-phosphate guanylyltransferase assay; format: functional; conditions: 10 µM
[4] = target: T2, Arginase-2, mitochondrial (Homo sapiens) (UniProt P78540); assay: in vitro enzyme assay to detect the production of urea directly proportional to the activity of Arginase II; format: functional; conditions: 33.3 µM; also: in the data most compounds retested in dose-response had high values
T2 sequence (whole entry): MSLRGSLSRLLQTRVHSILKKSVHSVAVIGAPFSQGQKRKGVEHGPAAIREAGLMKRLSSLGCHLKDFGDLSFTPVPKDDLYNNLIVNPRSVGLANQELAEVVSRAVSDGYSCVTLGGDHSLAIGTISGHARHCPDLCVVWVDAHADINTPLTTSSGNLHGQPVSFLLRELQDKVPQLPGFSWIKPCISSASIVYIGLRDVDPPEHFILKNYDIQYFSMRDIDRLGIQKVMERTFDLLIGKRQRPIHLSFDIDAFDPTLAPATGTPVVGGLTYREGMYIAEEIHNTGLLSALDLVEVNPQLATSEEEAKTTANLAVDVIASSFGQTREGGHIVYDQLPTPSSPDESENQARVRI

[5] = target: T3, Proteasome subunit beta (Trypanosoma cruzi) (UniProt O96673); assay: Trypanosoma cruzi proteasome chymotrypsin-like activity (TcProtChymo) assay.; also: in the data most compounds retested in dose-response had high values; format: functional; conditions: 9.37 µM
T3 sequence (whole entry): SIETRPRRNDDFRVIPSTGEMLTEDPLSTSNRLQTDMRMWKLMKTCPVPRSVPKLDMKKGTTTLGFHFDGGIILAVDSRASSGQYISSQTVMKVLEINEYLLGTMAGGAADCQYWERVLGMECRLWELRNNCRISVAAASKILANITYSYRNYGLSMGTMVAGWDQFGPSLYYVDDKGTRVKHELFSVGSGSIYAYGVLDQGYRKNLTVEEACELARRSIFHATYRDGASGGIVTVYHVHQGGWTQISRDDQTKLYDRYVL

Homo sapiens = organism: Homo sapiens; assay: To identify inhibition of the IFN signalling (Jak-Stat) pathway via expression of an eGFP reporter gene under the control of an IFN-stimulated response element (ISRE) containing MxA promoter.; format: functional; conditions: 30 µM
[6] = target: T4, Tyrosyl-tRNA synthetase, putative (Trypanosoma cruzi (strain CL Brener)) (UniProt Q4DSP6); assay: Trypanosoma cruzi tyrosyl tRNA synthetase (TcYRS) _High Tyrosine SOP; format: functional; conditions: 30 µM; also: in the data most compounds retested in dose-response had high values
T4 sequence (whole entry): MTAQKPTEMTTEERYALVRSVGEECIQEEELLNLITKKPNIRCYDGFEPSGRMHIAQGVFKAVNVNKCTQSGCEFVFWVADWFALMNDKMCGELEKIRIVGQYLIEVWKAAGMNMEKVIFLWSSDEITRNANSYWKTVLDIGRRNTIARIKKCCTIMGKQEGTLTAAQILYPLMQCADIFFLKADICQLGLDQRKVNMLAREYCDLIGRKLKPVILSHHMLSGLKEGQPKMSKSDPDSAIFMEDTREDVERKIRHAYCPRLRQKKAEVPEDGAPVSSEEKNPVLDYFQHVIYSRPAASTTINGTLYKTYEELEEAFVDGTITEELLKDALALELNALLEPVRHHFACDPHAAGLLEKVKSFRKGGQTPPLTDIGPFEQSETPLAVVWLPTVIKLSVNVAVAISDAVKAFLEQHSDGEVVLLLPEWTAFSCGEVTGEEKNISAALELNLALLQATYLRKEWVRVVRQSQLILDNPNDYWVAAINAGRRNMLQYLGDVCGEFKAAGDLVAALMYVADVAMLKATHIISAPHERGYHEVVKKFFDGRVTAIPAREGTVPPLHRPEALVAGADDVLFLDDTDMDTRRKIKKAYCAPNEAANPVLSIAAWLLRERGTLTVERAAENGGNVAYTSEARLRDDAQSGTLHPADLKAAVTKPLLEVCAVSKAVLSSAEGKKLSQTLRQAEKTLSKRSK

[7] = target: T4, Tyrosyl-tRNA synthetase, putative (Trypanosoma cruzi (strain CL Brener)); assay: Trypanosoma cruzi tyrosyl tRNA synthetase (TcYRS) SOP; format: functional; conditions: 30 µM
[8] = target: Chromo domain-containing protein 1 (Saccharomyces cerevisiae (strain ATCC 204508 / S288c) (Baker's yeast)) (UniProt P32657); assay: ScCHD-1 Enzyme Inhibition Assay; format: functional; conditions: 30 µM; also: in the data most compounds retested in dose-response had high values
Sequence of Chromo domain-containing protein 1 (Saccharomyces cerevisiae (strain ATCC 204508 / S288c) (Baker's yeast)) (P32657 whole entry, the tested form may be a part): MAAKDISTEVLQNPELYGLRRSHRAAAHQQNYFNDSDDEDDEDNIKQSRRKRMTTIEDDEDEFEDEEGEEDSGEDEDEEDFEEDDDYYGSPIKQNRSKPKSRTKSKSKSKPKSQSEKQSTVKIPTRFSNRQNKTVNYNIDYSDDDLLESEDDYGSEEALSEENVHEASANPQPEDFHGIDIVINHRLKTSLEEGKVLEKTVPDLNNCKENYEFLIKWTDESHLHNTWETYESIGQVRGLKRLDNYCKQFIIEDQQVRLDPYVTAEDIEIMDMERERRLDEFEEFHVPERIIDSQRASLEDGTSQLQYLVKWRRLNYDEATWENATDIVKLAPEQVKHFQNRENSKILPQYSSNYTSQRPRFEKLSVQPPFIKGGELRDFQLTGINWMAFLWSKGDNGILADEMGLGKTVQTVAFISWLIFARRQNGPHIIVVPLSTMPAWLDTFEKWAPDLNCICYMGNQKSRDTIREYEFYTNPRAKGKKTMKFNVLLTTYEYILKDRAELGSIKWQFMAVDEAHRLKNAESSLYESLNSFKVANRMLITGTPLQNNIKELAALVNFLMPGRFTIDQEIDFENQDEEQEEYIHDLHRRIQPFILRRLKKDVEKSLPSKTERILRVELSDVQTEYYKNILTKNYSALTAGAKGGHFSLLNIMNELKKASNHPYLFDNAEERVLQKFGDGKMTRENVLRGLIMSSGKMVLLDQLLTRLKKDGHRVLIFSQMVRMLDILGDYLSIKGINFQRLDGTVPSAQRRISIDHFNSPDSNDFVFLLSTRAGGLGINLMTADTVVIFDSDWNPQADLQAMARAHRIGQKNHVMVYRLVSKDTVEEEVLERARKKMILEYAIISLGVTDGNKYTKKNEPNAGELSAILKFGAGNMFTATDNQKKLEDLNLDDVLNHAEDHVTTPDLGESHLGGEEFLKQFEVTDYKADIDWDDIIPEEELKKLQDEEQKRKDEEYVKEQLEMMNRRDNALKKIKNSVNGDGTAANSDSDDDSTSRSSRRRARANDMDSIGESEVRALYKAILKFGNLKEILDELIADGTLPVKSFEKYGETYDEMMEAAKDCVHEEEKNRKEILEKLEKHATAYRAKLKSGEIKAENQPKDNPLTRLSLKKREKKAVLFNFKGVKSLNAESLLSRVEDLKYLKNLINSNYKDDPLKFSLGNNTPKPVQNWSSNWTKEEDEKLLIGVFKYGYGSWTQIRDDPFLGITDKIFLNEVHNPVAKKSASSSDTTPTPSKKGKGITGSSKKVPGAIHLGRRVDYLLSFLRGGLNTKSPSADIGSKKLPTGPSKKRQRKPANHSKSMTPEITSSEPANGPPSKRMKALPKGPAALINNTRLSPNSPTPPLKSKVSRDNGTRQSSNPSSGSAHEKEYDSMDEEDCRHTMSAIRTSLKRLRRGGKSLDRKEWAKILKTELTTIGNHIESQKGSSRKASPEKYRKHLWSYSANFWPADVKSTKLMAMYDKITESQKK

Sequence of Sialic acid-binding Ig-like lectin 9 (Homo sapiens) (Q9Y336 whole entry): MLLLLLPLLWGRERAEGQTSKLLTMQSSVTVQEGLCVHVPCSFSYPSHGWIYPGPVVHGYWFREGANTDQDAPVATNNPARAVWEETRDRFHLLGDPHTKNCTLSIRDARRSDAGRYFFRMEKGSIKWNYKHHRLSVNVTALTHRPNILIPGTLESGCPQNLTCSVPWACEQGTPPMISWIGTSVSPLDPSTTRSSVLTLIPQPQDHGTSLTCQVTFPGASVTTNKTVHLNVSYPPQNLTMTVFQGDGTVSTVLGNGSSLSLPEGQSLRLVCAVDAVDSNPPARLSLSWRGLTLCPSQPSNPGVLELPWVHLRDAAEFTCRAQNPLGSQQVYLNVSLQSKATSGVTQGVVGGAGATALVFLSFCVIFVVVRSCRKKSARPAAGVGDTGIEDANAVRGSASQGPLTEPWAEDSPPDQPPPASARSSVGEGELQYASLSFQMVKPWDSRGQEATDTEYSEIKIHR
Sequence of Protein translocase subunit SecA (Escherichia coli (strain K12)) (P10408 whole entry): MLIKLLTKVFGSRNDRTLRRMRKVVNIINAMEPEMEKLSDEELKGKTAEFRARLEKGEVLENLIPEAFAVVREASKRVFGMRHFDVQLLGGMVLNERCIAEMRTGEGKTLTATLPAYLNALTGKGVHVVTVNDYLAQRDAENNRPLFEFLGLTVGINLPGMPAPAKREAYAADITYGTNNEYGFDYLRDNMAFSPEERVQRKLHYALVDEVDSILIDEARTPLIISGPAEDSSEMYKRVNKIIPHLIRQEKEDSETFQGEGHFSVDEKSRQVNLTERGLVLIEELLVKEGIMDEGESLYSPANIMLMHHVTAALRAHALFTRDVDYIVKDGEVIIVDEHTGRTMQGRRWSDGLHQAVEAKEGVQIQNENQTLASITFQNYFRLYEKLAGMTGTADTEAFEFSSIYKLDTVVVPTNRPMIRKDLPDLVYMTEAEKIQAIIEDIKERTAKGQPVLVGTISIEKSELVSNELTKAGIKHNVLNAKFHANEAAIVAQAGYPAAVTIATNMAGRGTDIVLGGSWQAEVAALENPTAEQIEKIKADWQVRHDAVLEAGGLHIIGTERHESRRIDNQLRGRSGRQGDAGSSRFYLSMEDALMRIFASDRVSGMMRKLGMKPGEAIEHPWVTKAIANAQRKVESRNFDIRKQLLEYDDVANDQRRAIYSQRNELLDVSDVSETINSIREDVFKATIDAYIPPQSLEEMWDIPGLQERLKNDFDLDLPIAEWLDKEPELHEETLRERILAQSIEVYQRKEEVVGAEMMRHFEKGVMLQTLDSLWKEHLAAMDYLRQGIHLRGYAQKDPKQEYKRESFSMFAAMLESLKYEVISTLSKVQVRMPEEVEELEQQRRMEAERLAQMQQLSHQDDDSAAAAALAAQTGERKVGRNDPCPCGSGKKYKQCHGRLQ

| Compound | Percent Effect [1] | Percent Effect [2] | Percent Effect [3] | Percent Effect (Trypanosoma cruzi) | Percent Effect [4] | Percent Effect [5] | Percent Effect (Homo sapiens) | Percent Effect [6] | Percent Effect [7] | Percent Effect [8] |
| --- | --- | --- | --- | --- | --- | --- | --- | --- | --- | --- |
| CCn1ccnc1CN1CCN(CC(O)c2ccccc2)CC1 (stereo not given) | -1.54% | 2.56% | 2.88% | -4.79% | 4.51% | 6.91% | 10.2% | 1.44% | 6.02% | -0.452% |
| Cc1cccc(CN2CCc3nnc(CO)n3CC2)n1 | -0.433% | 19.5% | -0.362% | 0% | 1.37% | 13% | 16.8% | 9.66% | 15% | -7.15% |
| O=C(c1ccc(F)cc1)N1CCC2(CCCN2CC2CC2)CC1 | -2.9% | 9.09% | -6.13% | -6.57% | 5.94% | 14% | 11.5% | 0.966% | 0% | -3.47% |
| Cn1c(CN2CCCC2c2noc(C3CC3)n2)cc(=O)n(C)c1=O (stereo not given) | -8.17% | 2.67% | -1.87% | -3.01% | -3.99% | 5.85% | 13.9% | 0.526% | 0% | -5.06% |
| CCc1ccc(O)c(C(=O)NC2CCN(C(=O)OC)CC2)c1 | 0.0182% | 15.4% | -8.93% | -4.79% | 4.51% | 5.89% | 36.6% | 5.26% | 13.2% | -4.89% |
| COc1cccc(-n2nnc(C(=O)N3CCNC(=O)C3)c2C)c1 | -4.4% | 15.4% | -22.9% | 9.11% | 0.41% | 8.96% | 16% | 5.26% | 25.3% | 22.3% |
| Cc1cccnc1CNCC1(O)CCCN(CC2CCCCC2)C1=O (stereo not given) | -6.4% | 0% | -1.52% | -2.04% | -3.85% | 3.25% | 1.47% | 7.98% | 17.1% | 0.826% |
| CC(C)n1ccnc1CN1CCCN(C(=O)c2nccnc2N)CC1 | -0.38% | 7.69% | -9.32% | 1.97% | 0% | 18.3% | 1.4% | 9.09% | 22.9% | -3.56% |
| Cc1cnn(CC2CCCN2C(=O)c2cc3c(F)cccc3[nH]2)c1 (stereo not given) | -2.09% | 5.2% | 8.2% | -5.6% | -2.66% | 2.81% | 26.7% | 1.96% | 11.8% | -1.7% |
| CCN1CCN(C(=O)NCCOc2ccc3c(c2)OCO3)CC1 | -3.49% | 20.8% | 7.69% | -3.92% | 1.84% | 12.6% | -5.27% | 2.94% | 16.5% | -6.7% |
| CCCC(=O)N1CCC2(CC1)CC(NC(C)=O)c1ccccc1O2 (stereo not given) | 0.455% | 1.3% | -0.437% | -4.69% | 7.31% | -0.0858% | 6.03% | -1.93% | -5% | -2.27% |
| O=C1CO[C@@H]2CN(Cc3cccs3)C[C@H]2N1CC1CC1 | -6.35% | 19.5% | -2.08% | 2.04% | 1.62% | 13.9% | -6.77% | 13.2% | 17.9% | -0.629% |
| Cc1ccc(NC2CCN(C(=O)c3n[nH]c4ccccc34)CC2)nn1 | -2.85% | 5.33% | 0.786% | -5.62% | 3.55% | -2.29% | 12.2% | 3.68% | 5.13% | -6.5% |
| O=C(NCCC1=CCCCC1)C1CCCN(c2ccc3nncn3n2)C1 (stereo not given) | -2.76% | 8.11% | 3.56% | -0.291% | -9.44% | 13.5% | -5.74% | 3.72% | 12.2% | -1.71% |
| O=C1COC2(CCN(C(=O)c3ccco3)CC2)CN1Cc1cccnc1 | -3.74% | 14.3% | -1.08% | -2.25% | -0.457% | 3.86% | -5.38% | 7.73% | 15% | -5.67% |
| FC(F)(F)c1nc(NC2CCCC2)c2ccccc2n1 | 1.99% | -2.7% | -2.53% | -0.291% | 5.94% | 9.76% | 45.1% | 0.532% | -2.44% | 35% |
| COc1ccc(C(=O)NCCCn2ccnc2)c(OC)n1 | -2.17% | 24.7% | 1.39% | 3.75% | 0% | 10.6% | 11.6% | 6.76% | 22.5% | -12.8% |
| Cc1cc(CN(C)C(=O)c2ccc(C(F)(F)F)nc2)no1 | -1.51% | -2.67% | 3.03% | -3.61% | 3.1% | 1.27% | -6.24% | -1.58% | 5.13% | 14.8% |
| Cn1cc(CN2CCCC23CCN(C(=O)c2cccn2C)CC3)cn1 | -1.03% | -6.49% | -3.73% | -0.876% | -2.43% | -0.441% | -15.7% | -0.526% | 0% | -0.154% |
| Cc1ccc(OCC(O)CN2CCC(Cn3cccn3)CC2)cc1 (stereo not given) | -0.525% | 7.79% | 7.42% | 0.373% | 4.3% | 7.89% | -3.3% | 10.8% | 23.5% | -5.78% |
| CCc1nc(C2CCCN2C(=O)c2ccc3c(c2)nc(C)n3C)no1 (stereo not given) | -0.423% | -2.67% | 4.72% | -2.41% | 1.77% | 3.31% | 7.34% | 1.58% | 0% | -6.99% |
| COc1ccc(CNC(=O)N2CCC(Cc3cnn(C)c3)C2)cc1C (stereo not given) | -1.91% | 7.69% | -4.56% | 8.36% | 4.92% | 11.2% | 10.9% | 0.478% | 13.2% | -4.08% |
| Cc1nc(N2CCCC2)nc2c1CN(C(=O)N1CCOCC1)CC2 | -4.38% | 14.3% | 1.78% | 0.75% | 3.2% | 15.9% | 1.81% | 10.6% | 15% | -9.99% |

Reference: ChEMBL document CHEMBL3988442, “University of Dundee, Small-Polar-MMV Screening Library” (2021)
